About 83,000 compounds went through this panel and 20% of them were active in at least one assay; those are over-represented in the sample as a whole.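 Negative percent growth values reflect cell death: -40 means 40% of the cells present at the start died, and -100 means all died.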 Unmarked numbers belong to inactive results. Activity calls are given as the source filed them.

The experiment has as its system HCT-15 colon. Briefly: NCI-60 one-dose screen, 48 h (100 = growth as untreated, 0 = no growth, -100 = all killed). Conditions: 10 µM. On the procedure:
Growth inhibition of the HCT-15 human tumor cell line is measured as a screen for anti-cancer activity. Cells are grown in 96 well plates and exposed to the test compound for 48 hours. Compounds are tested at a single concentration, which is 10^-5 M for most compounds. The reported endpoint is percent growth (GI% or GIPRCNT), where numbers from 0 - 100% represent growth inhibition, and numbers from -100% - 0 represent cell death. For example, a value of 40 represents 60% growth inhibition. A value of 0 means no net growth occurred over the course of the experiment. A value of -40 indicates 40% of cells at the beginning of the experiment died by the end of the experiment. A value of -100 means all cells are dead at the end of the experiment.
NCI-60 Human Tumor Cell Lines Screen was performed using the standard one-dose NCI protocol, which is described in more detail at https://dtp.cancer.gov/discovery_development/nci-60/default.htm.
Compounds with GIPRCNT values below 10 were considered active. Activity score was based on GIPRCNT using the following formula: […]
Score is 0 for GIPRCNT values of 100 or above, 50 for GIPRCNT values of 0, and 100 for GIPRCNT values of -100.
`c1ccc([I+]c2ccccc2)cc1`: the growth was 89.4%.

Regarding `CCCN(CCC)CCC(O)c1cc2c(c3ccccc13)CCCC2` (stereo not given), the growth was 81.4%. Then `N=C(N)c1ccc(-c2ccc(-c3cccs3)s2)s1`, with -68.4% (active); and `CCCCCCCNc1nc(C=O)ncc1-c1ccc(C(F)(F)F)cc1`, with 97.6%; and `O=C(Nc1ccc(Cl)c([N+](=O)[O-])c1)Nc1nc2ccccc2s1`, with 92.3%.

As to `CCn1cc(C(=O)O)c(=O)c2cnc(N3CCCC3)nc21`, the growth is 111%.

Consider `COc1ccc(CN2CCC(N3CCCC3=O)c3cc(Cl)ccc32)cc1` (stereo not given), for which the growth is 104%. Turning to `C#Cc1ccc(-n2c(/C=C/c3ccc4ccccc4n3)nc3ncccc3c2=O)cc1`, the growth was -18.8% (active). The value for `O=C1c2ccc3c4c(ccc(c24)C(=O)N1CCNCc1ccccc1)C(=O)N(CCNCc1ccccc1)C3=O` was -25.9% (active); that for `O=C1N=NC2=C1c1c3ccccc3c(O)n1CC2` was 113%; that for `COc1cc2nc(Nc3cccc(NC(C)=O)c3)nc(N)c2cc1OC` was 93.8%.

In the case of `O=C1NC(=O)N(Cc2ccccc2)CC1Br` (stereo not given), the growth was 45.2%. Then `O=C(Nc1cccc(Cl)c1)Nc1nccs1`, with 86.2%. The value for `CC1=C(N2CCOCC2)C(N2CCOCC2)=C(C)C(=O)C1=O` was 99.6%; that for `COc1ccc(-c2ccc(-c3ccc(C(=N)N)cn3)o2)cc1` was 59.8%; that for `COc1cc(C(=O)N2CCN(c3ccccc3OC)CC2)c(N)cc1OCCCN1CCN(c2ccccc2OC)CC1` was 98.7%. Then `CCOC(=O)c1ccc(NC(=O)Nc2ncc(Cl)cc2Cl)cc1`, with 102%. As for `O=C(Cc1csc2nc(-c3ccc(Cl)cc3)cn12)N/N=C/c1ccccc1O`, the growth was 17.2%. Take `O=C(c1cccs1)c1ccccc1Cc1ccccc1`: the growth was 103%. Then `COc1ccc(-c2ccc3cc(C(=O)Nc4ccc(O)c(C(=O)/C=C/c5cc(OC)c(OC)c(OC)c5)c4)ccc3c2)cc1`, with 80.4%; and `ClCCOCCn1cnc2c(Cl)nc(Cl)nc21`, with 18.4%. The value for `COc1cc(-c2nc(-c3nnc(-c4ccc(F)c(Cl)c4)o3)c3ccccn23)cc(OC)c1OC` was 55.4%.

Turning to `O=C(CNC(=O)OCc1ccccc1)NCC(=O)Oc1ccc([N+](=O)[O-])cc1`, the growth was 105%. Turning to `COc1cc(Nc2ccnc(NCCCNc3ccnc4cc(Cl)ccc34)n2)cc(OC)c1`, the growth was 0.0216% (active).

For `N=c1c2c(-c3ccccc3)c(-c3ccccc3)n(Cc3ccccc3)c2ncn1CCCO`, the growth is 28.1%.

As to `COc1ccc(N=C2C(=Nc3ccc(OC)cc3)N(c3ccc(N(C)C)cc3)C(=S)N2c2ccc(OC)cc2)cc1`, the growth was 74.4%. Then `COc1cc(-c2nc(Nc3nc4ccccc4s3)[nH]c(=O)c2C#N)cc(OC)c1O`, with 107%. The value for `COc1ccc(-c2nn(-c3cccc(NC(=O)Nc4cc(C(F)(F)F)cc(C(F)(F)F)c4)c3)cc2-c2ccncc2)cc1Cl` was 12.1%; that for `Cc1cc(C)c2c(n1)sc1c(Nc3ccc(Cl)cc3)ncnc12` was 31%.

Regarding `COc1ccc2c(c1)sc1nc(-c3ccccc3)c(-c3ccc(O)c(OC)c3)n12`, the growth is 47.1%. Then `CCN(CC)CCCC(C)Nc1ccc2ccc(Cl)cc2n1` (stereo not given), with 102%; and `COc1cc([C@@H]2c3cc4c(cc3C(Br)[C@H]3COC(=O)[C@H]23)OCO4)cc(OC)c1OC` (stereo not given in full), with -3.53% (active). Then `CCN(CC)Cc1cc(Nc2ccnc3cc(Cl)ccc23)ccc1OC`, with 56.4%; and `CN(C)CCN=c1nc2c(c(N)n1-c1ccccc1)c(=S)n(-c1ccccc1)c(=S)n2-c1ccccc1`, with 18.8%.

As to `N#Cc1ncc(-c2ccc(C(F)(F)F)cc2)c(NCc2cc(C(F)(F)F)cc(C(F)(F)F)c2)n1`, the growth was 7.65% (active). Then `COC(=O)c1ccc(=O)oc1`, with 97.8%; and `COc1cc(Cl)cc(-c2nn(-c3cccc(NC(=O)Nc4ccc(Cl)c(Cl)c4)c3)cc2-c2ccncc2)c1`, with 13.9%. On to `CC(=O)N(C)c1ccc(Nc2ccc(Nc3ccc(N(C)C(C)=O)cc3)c3c2C(=O)c2ccccc2C3=O)cc1`, for which the growth is 79.8%.

Regarding `Cc1ccc(NC(=O)CSc2nc3ccccc3c(=O)n2CCc2ccccc2)c(C(=O)O)c1`, the growth is 107%. The value for `CS(=O)(=O)Nc1cccc(-c2cc(-c3ccccc3Cl)c(C#N)c(N)n2)c1` was 30.1%.

Values taken from PubChem BioAssay (NCI).
